# Laboratory results published in PubChem BioAssay (EPA / NIEHS).
# Results filed as inconclusive are left out. Activity calls are given as the source filed them. The calls were made as follows, unless noted: active = hit-call score of the fitted dose curve at least 0.9, where 1 is the maximum; inconclusive = response in the unintended direction; inactive = score below 0.9.
# How the values were obtained:
# [1] = biological target: frog Thyroid hormone Receptor alpha (TRa), thra-a (gene 397942) (UniProt P15204); assay: ATG_frTRa_XSP2: Attagene TRANS-FACTORIAL Multi-Species (XSP2) HepG2 Assay for frog Thyroid hormone Receptor alpha (TRa) (AID 2283839)
# Summary of the method: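 Transfect HepG2 with multiple reporter units (GAL4-UAS), dose chemical, incubate 24 h. Isolate RNA, reverse-transcribe, PCR-amplify reporter, label with 6-FAM by primer extension, digest with HpaI, run capillary electrophoresis; induction scored against DMSO.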
# [2] = biological target: human Thyroid hormone Receptor beta (TRb), THRB (gene 7068) (UniProt P10828); assay: ATG_hTRb_XSP2: Attagene TRANS-FACTORIAL Multi-Species (XSP2) HepG2 Assay for human Thyroid hormone Receptor beta (TRb) (AID 2283840);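 also: actives raise reporter mRNA so potency reflects agonist-like gain of signal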
# Summary of the method: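 Transient transfection of human HepG2 with multi-species NR-Gal4/GAL4-UAS reporter constructs; 24 h compound treatment; RNA isolation, reverse transcription, PCR and HpaI digest; capillary electrophoresis of labeled fragments; activity fitted upward versus DMSO.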
# PGR (gene 5241) [3] = biological target: PGR (gene 5241) (UniProt P06401); assay: TOX21_PR_BLA_Followup_Agonist_ratio: Tox21 HEK293 Progesterone Receptor (PR) Agonism Beta-lactamase Follow-Up Assay, Ratio (AID 2283933)
# Summary of the method: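 Cells were seeded and held 6 hr before compound addition, exposed for 16 hr at 37C, then given FRET substrate for 2 hr at room temperature. Agonism was scored from the blue/green substrate cleavage ratio against DMSO controls.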
# PGR (gene 5241) [4] = biological target: PGR (gene 5241) (UniProt P06401); assay: TOX21_PR_LUC_Followup_Agonist: Tox21 HEK293 Progesterone Receptor (PR) Agonism Luciferase Follow-Up Assay (AID 2283937; active = hit-call score of the fitted dose curve at least 0.9, where 1 is the maximum; inactive = score below 0.9)
# Summary of the method: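 Seed HEK293-PR-A-luc cells, wait 5 h, add compounds in DMSO, incubate 16 h at 37C, add ONE-Glo, read luminescence after 30 min. Activity is increase over DMSO controls; run with a viability counter-screen.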
# [5] = biological target: Thyroid hormone receptor alpha (Rattus norvegicus) + Thyroid hormone receptor beta (Rattus norvegicus) (UniProt P18113+P63059); assay: TOX21_TR_LUC_GH3_Agonist_Followup: Tox21 GH3 Thyroid Hormone Receptor Agonism Luciferase Follow-Up Assay (AID 2283939)
# Summary of the method: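 Agonist-mode confirmatory run: 15 concentrations (5 nM to 92 uM final) on GH3 rat pituitary cells, 24 h at 37C/5% CO2, T3 as positive control. Luminescence read with ONE-Glo after 30 min.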
# Sequence of frog Thyroid hormone Receptor alpha (TRa), thra-a (gene 397942) (P15204 whole entry, looked up, the tested form may be a part): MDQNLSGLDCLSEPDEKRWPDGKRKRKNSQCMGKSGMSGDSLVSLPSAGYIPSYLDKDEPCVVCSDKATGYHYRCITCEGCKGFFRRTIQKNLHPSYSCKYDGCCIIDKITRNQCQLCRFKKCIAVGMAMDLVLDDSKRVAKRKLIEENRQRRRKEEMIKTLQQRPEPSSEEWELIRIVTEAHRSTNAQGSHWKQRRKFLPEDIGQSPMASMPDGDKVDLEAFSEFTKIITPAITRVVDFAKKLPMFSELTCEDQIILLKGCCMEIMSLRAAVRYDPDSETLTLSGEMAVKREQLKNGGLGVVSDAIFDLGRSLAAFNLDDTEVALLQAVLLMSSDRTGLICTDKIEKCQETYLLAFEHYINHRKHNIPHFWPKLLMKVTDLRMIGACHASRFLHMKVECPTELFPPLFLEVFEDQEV
# Sequence of human Thyroid hormone Receptor beta (TRb), THRB (gene 7068) (P10828 whole entry, looked up, the tested form may be a part): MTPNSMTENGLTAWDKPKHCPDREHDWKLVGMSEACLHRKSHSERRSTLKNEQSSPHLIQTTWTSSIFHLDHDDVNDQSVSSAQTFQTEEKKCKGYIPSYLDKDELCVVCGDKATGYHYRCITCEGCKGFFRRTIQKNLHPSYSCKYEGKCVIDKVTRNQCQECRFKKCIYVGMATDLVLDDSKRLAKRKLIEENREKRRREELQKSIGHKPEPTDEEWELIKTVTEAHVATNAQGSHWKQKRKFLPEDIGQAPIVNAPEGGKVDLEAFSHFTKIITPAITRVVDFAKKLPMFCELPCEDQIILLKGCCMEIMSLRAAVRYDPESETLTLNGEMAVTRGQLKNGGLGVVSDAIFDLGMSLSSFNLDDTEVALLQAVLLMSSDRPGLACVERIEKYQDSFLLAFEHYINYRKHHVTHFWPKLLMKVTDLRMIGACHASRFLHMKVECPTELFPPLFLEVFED
# Sequence of PGR (gene 5241) (P06401 whole entry, looked up): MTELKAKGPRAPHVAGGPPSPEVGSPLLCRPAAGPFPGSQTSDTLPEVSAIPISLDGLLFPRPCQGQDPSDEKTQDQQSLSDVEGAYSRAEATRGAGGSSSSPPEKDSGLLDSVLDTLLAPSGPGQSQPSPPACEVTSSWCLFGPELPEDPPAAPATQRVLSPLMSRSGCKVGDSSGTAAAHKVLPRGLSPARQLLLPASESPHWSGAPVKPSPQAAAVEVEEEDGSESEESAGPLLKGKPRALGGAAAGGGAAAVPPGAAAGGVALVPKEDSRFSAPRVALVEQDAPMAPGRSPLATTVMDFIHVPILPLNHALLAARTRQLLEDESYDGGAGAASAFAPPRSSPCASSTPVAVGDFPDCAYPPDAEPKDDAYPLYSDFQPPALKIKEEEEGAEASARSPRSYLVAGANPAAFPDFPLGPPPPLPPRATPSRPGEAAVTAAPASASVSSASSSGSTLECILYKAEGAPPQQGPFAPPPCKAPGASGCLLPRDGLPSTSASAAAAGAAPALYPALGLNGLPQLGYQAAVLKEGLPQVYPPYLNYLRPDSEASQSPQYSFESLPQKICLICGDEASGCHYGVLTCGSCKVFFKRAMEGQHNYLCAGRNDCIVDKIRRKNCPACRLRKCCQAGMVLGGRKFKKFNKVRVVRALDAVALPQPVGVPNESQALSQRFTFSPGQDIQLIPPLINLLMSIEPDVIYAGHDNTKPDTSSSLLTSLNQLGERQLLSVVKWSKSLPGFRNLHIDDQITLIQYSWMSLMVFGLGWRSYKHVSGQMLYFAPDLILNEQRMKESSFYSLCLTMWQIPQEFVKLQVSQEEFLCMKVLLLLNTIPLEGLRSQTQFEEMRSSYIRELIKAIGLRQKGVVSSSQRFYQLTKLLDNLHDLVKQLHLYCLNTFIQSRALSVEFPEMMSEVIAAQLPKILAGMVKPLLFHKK
# Sequence of Thyroid hormone receptor alpha (Rattus norvegicus) + Thyroid hormone receptor beta (Rattus norvegicus) (P63059 whole entry, looked up): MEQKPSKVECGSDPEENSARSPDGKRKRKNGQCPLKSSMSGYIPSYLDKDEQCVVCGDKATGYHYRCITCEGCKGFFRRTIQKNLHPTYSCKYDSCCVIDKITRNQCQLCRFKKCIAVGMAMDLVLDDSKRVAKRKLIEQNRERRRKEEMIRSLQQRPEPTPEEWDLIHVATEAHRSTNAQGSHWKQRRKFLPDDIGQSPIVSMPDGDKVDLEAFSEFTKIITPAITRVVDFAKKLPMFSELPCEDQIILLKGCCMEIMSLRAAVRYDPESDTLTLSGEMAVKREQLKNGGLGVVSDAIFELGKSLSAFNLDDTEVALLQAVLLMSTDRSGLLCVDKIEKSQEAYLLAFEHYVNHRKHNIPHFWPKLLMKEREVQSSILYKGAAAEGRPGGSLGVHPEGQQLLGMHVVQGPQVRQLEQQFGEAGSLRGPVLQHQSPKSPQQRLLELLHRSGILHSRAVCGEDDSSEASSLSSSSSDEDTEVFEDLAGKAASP
# Sequence of Thyroid hormone receptor alpha (Rattus norvegicus) + Thyroid hormone receptor beta (Rattus norvegicus) (P18113 whole entry, looked up): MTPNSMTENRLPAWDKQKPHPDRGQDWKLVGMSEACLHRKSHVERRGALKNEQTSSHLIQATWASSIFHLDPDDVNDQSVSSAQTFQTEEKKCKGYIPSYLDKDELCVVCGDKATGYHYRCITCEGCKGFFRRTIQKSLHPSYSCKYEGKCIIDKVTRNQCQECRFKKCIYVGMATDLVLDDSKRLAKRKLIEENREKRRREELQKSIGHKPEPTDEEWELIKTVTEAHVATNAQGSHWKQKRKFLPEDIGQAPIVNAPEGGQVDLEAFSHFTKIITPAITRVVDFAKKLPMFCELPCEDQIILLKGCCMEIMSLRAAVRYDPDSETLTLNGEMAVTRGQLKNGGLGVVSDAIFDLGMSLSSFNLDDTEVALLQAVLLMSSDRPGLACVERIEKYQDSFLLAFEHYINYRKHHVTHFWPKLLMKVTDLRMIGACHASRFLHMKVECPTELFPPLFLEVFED
smiles,measurement,setting,value
O=C(c1ccc(O)cc1)c1ccc(O)cc1O,outcome,[1],inactive
same,outcome,[2],inactive
COC(=O)c1c(C)cc(O)c(C)c1O,outcome,[1],inactive
same,outcome,[2],inactive
CC(C)(c1cc(Br)c(OCCO)c(Br)c1)c1cc(Br)c(OCCO)c(Br)c1,outcome,PGR (gene 5241) [3],inactive
same,outcome,PGR (gene 5241) [4],inactive
NC(CO)(CO)CO,AC50,[5],10.6 µM (active)
CCCCCCC(O)CO (stereo not drawn),outcome,[5],inactive
